Test [1] is described as follows: NCI Yeast Anticancer Drug Screen. Data for the rad50 strain (AID 155).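 Note: 0% = growth of vehicle-only cultures of the same strain.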 The settings on record: S. cerevisiae rad50 strain growth inhibition; at 50.0 µM; hits give high values. The method in brief:
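Inhibition values express reduced yeast growth in compound-treated cultures relative to vehicle-treated controls.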

The nature of test [2]: NCI Yeast Anticancer Drug Screen. Data for the mec2-1 strain (AID 157). The settings on record: S. cerevisiae mec2-1 strain, at 50.0 µM, hits give high values. The method in brief:
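Mutant yeast (mec2-1) grown with compound; growth inhibition relative to vehicle control reported.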

Test [3] in a line: NCI Yeast Anticancer Drug Screen. Data for the sgs1 mgt1 strain (AID 161).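 Note: 0% = growth of cultures given vehicle only.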 Conditions: S. cerevisiae sgs1 mgt1 strain, at 50.0 µM, hits give high values. The method in brief:
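This yeast growth screen uses a strain with defined DNA-repair lesions; compound-treated growth is compared with vehicle-treated growth.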

The nature of test [4]: NCI Yeast Anticancer Drug Screen. Data for the cln2 rad14 strain (AID 165).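 Note: 0% = growth equal to vehicle treated cultures.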 The settings on record: S. cerevisiae cln2 rad14 strain, at 50.0 µM, hits give high values. Put shortly: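 Readout is yeast growth inhibition versus vehicle-treated controls, using a strain with cln2 and rad14 alterations exposed to compound.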
Test [5] can be described thus: NCI Yeast Anticancer Drug Screen. Data for the bub3 strain (AID 167). Conditions: S. cerevisiae bub3 mutant strain, at 50.0 µM, hits give high values. The method in brief: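 Steps: expose the mutant yeast strain to compound; grow alongside vehicle-treated cultures; measure growth; express inhibition against the vehicle cultures.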
Test [6] is described as follows: NCI Yeast Anticancer Drug Screen. Data for the mlh1 rad18 strain (AID 175). Conditions: S. cerevisiae mlh1 rad18 strain growth inhibition; at 50.0 µM; hits give high values. The method in brief: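 Genetically defined yeast (DNA repair-deficient) exposed to compounds; growth inhibition determined relative to vehicle.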

The panel holds about 79,000 compounds, 15% with a hit somewhere; the sample as a whole holds those more often. Unmarked numbers belong to inactive results. The source made the active and inactive calls. Cut-off read from the data, not from the text of the source: active = growth inhibition above about 70%; inactive = the rest.

Take `OCC1OC(O)C(CO)OC1O` (stereo not given): the growth inhibition was 16.1% in test [1]; -5.2% in test [2]; 3.7% in test [3]; 40.2% in test [4]; 22.2% in test [5]; -5.2% in test [6].

With `CC1(c2ccccc2)OC1(C)c1ccccc1` (stereo not given), the growth inhibition in test [1] is 5.7%; in test [2] it was -5.6%; in test [3] it was -7.65%; in test [4] it was -17.1%; in test [5], 21.1%; in test [6], 28.8%.

For `CC(C)C1NC(=O)c2ccccc2S1` (stereo not given), the growth inhibition in test [1] is 27.8%; in test [2], -15.9%; in test [3], -3.55%; in test [4], 26.1%; in test [5], 10.7%; in test [6], 44%.

On to `O=C(C(Cl)=C(N1CCOCC1)N1CCOCC1)C(Cl)Cl`, for which the growth inhibition in test [1] was -37.9%; in test [2], -18.4%; in test [3] it was -57.5%; in test [4] it was -15.8%; in test [5] it was -32.9%; in test [6], -34.6%.

Turning to `CCC[n+]1ccccc1C`, the growth inhibition was -0.95% in test [1]; 19.4% in test [2]; -4.3% in test [3]; 1.35% in test [4]; 7.9% in test [5]; 3.65% in test [6].

On to `CNc1ncnc2[nH]cc([N+](=O)[O-])c12`, for which the growth inhibition in test [1] is 6.45%; in test [2], 1.95%; in test [3], 10.1%; in test [4] it was 9.05%; in test [5], 3.9%; in test [6], 33.6%.

On to `c1cc(-c2cn3c(n2)SCC3)ccn1`, for which the growth inhibition in test [1] was 15.5%; in test [2], 5.9%; in test [3] it was -12.8%; in test [4], 7.8%; in test [5], 25.2%; in test [6], 19.9%.

Take `O=[N+]([O-])c1cc2c3ccccc3c([N+](=O)[O-])cc2c2ccccc12`: the growth inhibition was -10.2% in test [1]; -14.8% in test [2]; -8.6% in test [3]; -15.2% in test [4]; -10.5% in test [5]; 10.7% in test [6].

Turning to `Cc1nc2ccccc2c(=O)n1NC(=O)c1ccc([N+](=O)[O-])cc1`, the growth inhibition was -43.4% in test [1]; -26.4% in test [2]; -13.5% in test [3]; -21.4% in test [4]; -10.8% in test [5]; -19.1% in test [6].

As to `C=C(C)c1ccccc1N`, the growth inhibition in test [1] is -1.75%; in test [2], -40.4%; in test [3], -4.65%; in test [4] it was 6.95%; in test [5] it was -26.4%; in test [6] it was 14.1%.

As to `C(/C=C/C=C/Nc1ccc(N=Nc2ccccc2)cc1)=Nc1ccc(N=Nc2ccccc2)cc1`, the growth inhibition is -32.8% in test [1]; -38% in test [2]; -26.3% in test [3]; -1.65% in test [4]; -25.8% in test [5]; -30% in test [6].

With `CC1(C)CCCC(C)(C)C1=NO`, the growth inhibition is -20.2% in test [1]; -5.6% in test [2]; -9.75% in test [3]; 12.4% in test [4]; 5.75% in test [5]; 22.9% in test [6].

`O=C(NCCCCCCNC(=O)N1CCCCC1)c1cccnc1`: the growth inhibition in test [1] was -7.8%; in test [2] it was -21.3%; in test [3], -3.65%; in test [4] it was -27.2%; in test [5], 13.3%; in test [6], -33.6%.

In the case of `CC1(C)Cc2[nH]c3ccccc3c(=O)c2-c2nc3ccccc3c(=O)n21`, the growth inhibition in test [1] was -5.35%; in test [2] it was 6.05%; in test [3], 4.8%; in test [4] it was -35.6%; in test [5] it was -2.2%; in test [6], -12.9%.

With `CCCCCCC1(C=O)NC(=O)NC1=O` (stereo not given), the growth inhibition was 4.2% in test [1]; -12% in test [2]; -11.2% in test [3]; -14.1% in test [4]; -4.6% in test [5]; -1.35% in test [6].

For `CCC1(N=[N+]=[N-])C(=O)c2ccccc2N(c2ccccc2)C1=O` (stereo not given), the growth inhibition in test [1] is -13.3%; in test [2], -13%; in test [3] it was -18.9%; in test [4], 2.75%; in test [5], -0.95%; in test [6] it was -19.4%.

For the compound `C=C1C2CCC3(CCC4C5(C)CCCC4(CN(C(C)=O)C5)C3C2)C1O` (stereo not given), the growth inhibition in test [1] was 11.2%; in test [2], -5.1%; in test [3], 10.3%; in test [4] it was 1.4%; in test [5], 6.25%; in test [6], 8.95%.

On to `O=C1C(=O)c2ccccc2C(O)=C1CCCc1ccc(S(=O)(=O)c2ccccc2)cc1`, for which the growth inhibition is 2.35% in test [1]; 11.8% in test [2]; 0.7% in test [3]; 55.1% in test [4]; 16.2% in test [5]; 9.2% in test [6].

In the case of `CCC(=O)C1C(=O)CC(=O)C(C)C1c1ccccc1OC` (stereo not given), the growth inhibition in test [1] is -14.8%; in test [2], -6.6%; in test [3], 4.5%; in test [4], 38.5%; in test [5], 27.8%; in test [6], 10.4%.

Take `CC[n+]1[b-](C(C)(C)C)n(/N=C/C(C)(C)C)[b-](C(C)(C)C)[n+]1CC`: the growth inhibition in test [1] is 0.7%; in test [2], -13.2%; in test [3] it was -19.9%; in test [4], 20.4%; in test [5], -11.2%; in test [6], 4.95%.

Regarding `COc1ccc(CCCCl)c(C2=NCCc3cc(OC)c(OC)cc32)c1`, the growth inhibition in test [1] is 19.6%; in test [2] it was 2.4%; in test [3], -37.8%; in test [4], -6.1%; in test [5], -37.8%; in test [6], 0.9%.

For the compound `CCc1nc(-c2ccccc2)nc2c1nc(-c1ccc(C)cc1)n2Nc1ccccc1`, the growth inhibition in test [1] was 0.85%; in test [2], 6.05%; in test [3], -2.95%; in test [4] it was -0.25%; in test [5], -4.45%; in test [6] it was 20.9%.

As for `CCCc1c(OC)c(=O)c2c(OC)cc(OC)c3c4c(OC)cc(OC)c5c(=O)c(OC)c(CCC)c(c1c23)c54`, the growth inhibition in test [1] was 88.3% (active); in test [2] it was 92% (active); in test [3], 86.4% (active); in test [4] it was 88.5% (active); in test [5] it was 83% (active); in test [6] it was 92.6% (active).

For the compound `CN(C)CSCCO`, the growth inhibition in test [1] is -2.8%; in test [2] it was -1.5%; in test [3], -5.7%; in test [4] it was -14.8%; in test [5], -5.1%; in test [6] it was 0.45%.

As to `COC/C=C(\C)CC/C=C(\C)CCC=C(C)C`, the growth inhibition in test [1] was -8.2%; in test [2], 0.95%; in test [3], -1.2%; in test [4], 22.6%; in test [5] it was -27.3%; in test [6] it was 2.95%.

With `Cc1cccc(NC(=O)Oc2ccc(Nc3ccccc3)cc2)c1`, the growth inhibition was 6.6% in test [1]; 38.5% in test [2]; 40.2% in test [3]; 12.3% in test [4]; 62% in test [5]; 50.4% in test [6].

For `CC(O)(c1ccc(Cl)cc1)c1ccc(Cl)cc1`, the growth inhibition in test [1] was -4.05%; in test [2] it was -18.9%; in test [3], 1.2%; in test [4] it was -52.6%; in test [5] it was -8.75%; in test [6] it was -15.8%.

For `COc1cccc(C(=O)O)c1Cc1cccc2ccccc12`, the growth inhibition is 1.25% in test [1]; -6.7% in test [2]; 10.3% in test [3]; 27.2% in test [4]; -0.4% in test [5]; 25.1% in test [6].

`N#CCC(=O)N1CCCC1`: the growth inhibition in test [1] was -23.1%; in test [2] it was -32.3%; in test [3] it was -3.8%; in test [4] it was -8.6%; in test [5], -14.3%; in test [6] it was -26.2%.

In the case of `COc1ccc(C(C)c2cc3c(cc2OCC(=O)O)OCO3)cc1OC` (stereo not given), the growth inhibition in test [1] was -7.65%; in test [2] it was -10.2%; in test [3], -6.85%; in test [4], -4.8%; in test [5], -0.2%; in test [6], -3.2%.

As for `COC(=O)C(CSSCC(C(=O)NC(Cc1ccccc1)C(=O)NCC(=O)OC(C)(C)C)N1C(=O)CCC1=O)NC(=O)OCc1ccccc1` (stereo not given), the growth inhibition was -29.2% in test [1]; 11.4% in test [2]; -5.45% in test [3]; -45.4% in test [4]; -51.4% in test [5]; 18.9% in test [6].

Turning to `CC(=O)CC(=O)CCCCCCCCCCCC(=O)CC(C)=O`, the growth inhibition is -5.15% in test [1]; -15.4% in test [2]; -5.45% in test [3]; -0.1% in test [4]; 13.5% in test [5]; 10.4% in test [6].

Consider `Nc1ccc([N+](=O)[O-])c(F)c1`, for which the growth inhibition in test [1] was -6.05%; in test [2] it was -6.8%; in test [3], -3.25%; in test [4], -11.8%; in test [5] it was 10.1%; in test [6] it was 9.15%.

Consider `O=c1c(SCc2ccc(Cl)cc2)c(N2CCCCC2)cnn1-c1ccccc1`, for which the growth inhibition in test [1] is 20.5%; in test [2], 19.4%; in test [3], 10.8%; in test [4], 34%; in test [5] it was 9.3%; in test [6], 15.1%.

As to `O=C(C(=Cn1c(=O)cc[nH]c1=S)C(=O)c1ccccc1)c1ccccc1`, the growth inhibition is -14.7% in test [1]; -19.4% in test [2]; -27.6% in test [3]; 2.95% in test [4]; -15.6% in test [5]; -9.7% in test [6].

With `NNC(=O)C1=NN(c2ccccc2)C(=O)C1`, the growth inhibition in test [1] was 39.3%; in test [2] it was 12.8%; in test [3], 33.6%; in test [4], -12.9%; in test [5], 36.8%; in test [6], 42.1%.

On to `CCCCN(CCCC)CC(CC)N(CCCC)CCCC` (stereo not given), for which the growth inhibition is -8.4% in test [1]; 1.8% in test [2]; -5.7% in test [3]; -38.6% in test [4]; 10.8% in test [5]; 7.35% in test [6].

On to `CC1CCC2C1(C)CCC1C2(C)CCC2(C)C3CC(C)(C)CCC3(C)CCC12C` (stereo not given), for which the growth inhibition is -9.45% in test [1]; -35.8% in test [2]; -12.8% in test [3]; 1.6% in test [4]; -26.4% in test [5]; -11.2% in test [6].

With `ONc1ccccc1`, the growth inhibition is 15.3% in test [1]; 6.1% in test [2]; 11.8% in test [3]; 16.7% in test [4]; 28.1% in test [5]; 16.6% in test [6].

`CCCCCCCCOC(=O)Nc1ccc(S(=O)(=O)CC)cc1`: the growth inhibition in test [1] was -3.3%; in test [2], -7.2%; in test [3], -23.3%; in test [4], -31.9%; in test [5], -2.15%; in test [6], -22.2%.

(Values after PubChem BioAssay (NCI).)
